S1P2 antag – blocks the human S1P2 receptor | O95136 | inhibition, % at 5 µM | cell-based S1P2 antagonist assay, inhibition at 5 uM | actives 0.21% (n = 97,000); in the data active = inhibition above about 45%;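 note: CRE beta-lactamase reporter cells expressing human S1P2 stimulated with S1P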
Target sequence (O95136 whole entry, looked up): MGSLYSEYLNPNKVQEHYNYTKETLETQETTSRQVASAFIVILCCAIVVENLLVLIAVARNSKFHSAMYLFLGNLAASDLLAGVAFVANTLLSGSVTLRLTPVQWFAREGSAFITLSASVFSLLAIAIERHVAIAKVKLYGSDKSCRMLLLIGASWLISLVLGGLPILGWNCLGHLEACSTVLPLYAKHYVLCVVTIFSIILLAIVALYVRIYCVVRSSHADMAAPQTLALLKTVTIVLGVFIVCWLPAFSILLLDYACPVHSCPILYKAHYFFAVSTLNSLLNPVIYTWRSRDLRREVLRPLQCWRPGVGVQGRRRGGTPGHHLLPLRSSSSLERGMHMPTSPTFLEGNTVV
GALR2 antag – antagonists of human galanin receptor 2 (GALR2); inhibition, % at 4 µM; AID 828; GALR2-expressing cells, antagonist mode; actives 0.39% (n = 140,000); O43603; in the data active = inhibition above about 27%;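 note: cells stimulated with galanin 1-16 at roughly its EC80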
MRP resist rev – compounds reversing MRP-mediated drug resistance; H69AR cells + 2 uM doxorubicin, CellTiter-Glo, 72 h; differential viability (reversal), % at 10 µM; actives 0.04% (n = 85,000);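 active = viability drop by adding the cancer drug above about 55%, with treated viability meeting a 40% cutoff, limit read from the data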;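 note: larger differential means the compound sensitizes cells more to doxorubicin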
GALR2 ag – agonists of human galanin receptor 2 (GALR2) | actives 0.48% (n = 140,000) | GALR2-expressing cells, agonist activation read-out | activation, % (concentration not given with the values) | O43603; in the data active = activation above about 5%, passing the limit was not always enough
MRP1 act – MRP-1 activation | H69AR cells + doxorubicin, viability rescue, CellTiter-Glo | viability increase, % at 10 µM | actives 0.61% (n = 140,000);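 active = viability gain under doxorubicin at or above a set limit, the compound median plus 3 SD, cut at about 4.7% in these data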;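 note: MRP-1 overexpressing cells given doxorubicin 25 µM after compound pretreatment; 18-22 h compound pretreatment then 72 h with doxorubicin before readout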
S1P2 agonist – agonists of human S1P2 receptor | O95136 | actives 0.46% (n = 97,000) | AID 729 | activation, % at 4.5 µM | S1P2-expressing cell line, agonist reporter read-out; in the data active = activation above about 16%
Large screens that a line does not name were inactive. Rows were chosen to be rich in hits. Some 1.8% of all compounds tested hit in one or more screens of this group.

Cc1ccc(CNC(=O)c2oc3ccc(S(=O)(=O)N4CCOCC4)cc3c2C)cc1	S1P2 antag 50
CCc1nnc(NC(=O)C(C)N2C(=O)C3C4C=CC(C4)C3C2=O)s1 (stereo not drawn)	MRP1 act 8.2
CCN(CC)C(=O)C(=O)c1c(-c2ccccc2)[nH]c2ccccc12	MRP1 act 23 (no result: S1P2 antag, MRP resist rev, S1P2 agonist)
O=C(CSC1=Nc2ccccc2C2=NC(c3ccccc3)C(=O)N12)NC1CCCCC1 (stereo not drawn)	none
CC(=O)c1c(C)[nH]c(C(=O)Nc2nc(-c3ccc(Cl)cc3)cs2)c1C	MRP1 act 4.8 (no result: S1P2 antag, MRP resist rev, S1P2 agonist)
N#C/C(=N\Nc1ccc(Cl)cc1)C(=N)N1CCCCC1	none
C=CCc1c(C)nc(C)nc1N/N=C/c1ccccc1	none
CCOC(=O)c1cc2c(=O)n3ccccc3nc2n(CC(C)C)c1=NC(=O)c1ccco1	none
O=C(COc1cccnc1[N+](=O)[O-])Nc1ccc2c(c1)OC(F)(F)O2	MRP1 act 5.5 (no result: S1P2 antag, MRP resist rev, S1P2 agonist)
COc1ccc(Cn2c(-c3ccco3)nc3oc4cc(OC)ccc4c(=O)c3c2=O)cc1	S1P2 agonist 78.6
Cc1ccc(N/N=C(\C#N)C(=N)N2CCOCC2)cc1	MRP1 act 6.5 (no result: S1P2 antag, MRP resist rev, S1P2 agonist)
O=C(NCc1ccc(F)cc1)C(=O)NCC1OCCN1C(=O)c1cccs1 (stereo not drawn)	MRP1 act 5.3 (no result: S1P2 antag, MRP resist rev, S1P2 agonist)
Nc1ccc(-c2nc3ccc(-c4nc5ccccc5o4)cc3[nH]2)cc1	GALR2 ag 6.4 (no result: MRP resist rev)
CCc1ccc(-c2nc(NC(=S)NC(=O)c3cccs3)sc2C)cc1	S1P2 agonist 17 (no result: MRP resist rev)
COc1cccc(CNC(=O)CN(c2cc(C)cc(C)c2)S(=O)(=O)c2c(C)noc2C)c1	S1P2 agonist 109.2
CCN(C(=O)COC(=O)c1ccccc1SCC(=O)NC1CCCCCCC1)C1CCS(=O)(=O)C1 (stereo not drawn)	none (no result: S1P2 antag, MRP resist rev, S1P2 agonist)
CCOC(=O)c1ccc(NC(=O)C2CCN(C(=O)c3ccc(OC)c(OC)c3)CC2)cc1	MRP1 act 11
COc1cccc(-c2nc3sc4c(c3c(=O)[nH]2)CCCCC4)c1	none (no result: S1P2 antag, MRP resist rev, S1P2 agonist)
CC(=O)Nc1ccc2[nH]c3ccccc3c2c1	none
Cc1cccc(C(=O)c2cnc3ccccc3c2-c2ccccc2)c1	MRP1 act 5.0 (no result: MRP resist rev)
Fc1cccc(NC(=S)Nc2ccc(Br)cc2)c1	none (no result: MRP resist rev)
COc1ccc(C2SCC(C(=O)NCc3ccc(F)cc3)N2C(C)=O)cc1 (stereo not drawn)	S1P2 agonist 21.6
COc1ccc(C2=Nn3c(nnc3C3CCCCC3)SC2)cc1OC	S1P2 agonist 36
O=C(Cc1sc(-c2ccccc2Cl)nc1-c1ccccc1)Nc1ccc(F)cc1	none
COc1ccccc1NC(=O)c1sc2nc(-c3ccco3)ccc2c1N	MRP1 act 8.3
Cn1c(=O)n(C)c2cc(C(=O)O)ccc21	none
Cc1nc(OCc2ccccc2)c2sc3nc4c(cc3c2n1)COC(C)(C)C4	MRP1 act 6.1
CCCOc1ccccc1Cn1c(=O)oc2ccc(C)cc21	none
COc1ccc(CNC(=O)c2cc3c(=O)n4ccccc4nc3n(Cc3ccco3)c2=N)cc1	none (no result: MRP1 act)
Cc1ccc(NC(=O)N2Cc3ccccc3CC2C(=O)NC(C)(C)C)cc1 (stereo not drawn)	none (no result: MRP resist rev)
CC1=C(C(=O)Nc2ccc(F)cc2)C(c2ccc(C)o2)C2=C(CC(C)(C)CC2=O)N1 (stereo not drawn)	S1P2 agonist 21
Cc1cc(/C=N/n2cnnc2)c(C)n1-c1ccc(OCc2ccc(F)cc2)cc1	S1P2 antag 69
Cc1c(NCc2cc(Cl)ccc2O)c(=O)n(-c2ccccc2)n1C	none
COc1ccc(C2CC(C(F)(F)F)n3nc(C(N)=O)c(Cl)c3N2)cc1OC (stereo not drawn)	S1P2 agonist 23.6
O=C1c2cccc3cccc(c23)C(=O)N1c1ccncc1	MRP1 act 5.7
c1ccc(-c2nc(N3CCNCC3)nc3ccccc23)cc1	S1P2 agonist 20.4
COc1ccc(C2CC(c3ccccc3)=NN2C(=O)COC(=O)c2cccnc2Cl)cc1 (stereo not drawn)	MRP1 act 5.4 (no result: S1P2 antag, MRP resist rev, S1P2 agonist)
CCOC(=S)NC(=O)c1sc2ccccc2c1Cl	MRP1 act 8.5 (no result: MRP resist rev)
Cc1cc(=O)oc2cc(OCC(=O)Nc3cccc(S(=O)(=O)N(C)C)c3)ccc12	none (no result: S1P2 antag, MRP resist rev, S1P2 agonist)
O=[N+]([O-])c1ccc(O)c(N=Cc2sc3ccccc3c2O)c1	MRP1 act 5.5 (no result: S1P2 antag, MRP resist rev, S1P2 agonist)
CN1CCN(Cc2nc3ccccc3c(=O)n2Cc2nc(-c3ccc4ccccc4c3)cs2)CC1	GALR2 ag 7.7 (no result: S1P2 antag, MRP resist rev, S1P2 agonist)
CC(C)c1ccc(-c2nc(N3CCCC3)nc3n[nH]c(N)c23)cc1	GALR2 ag 6.2 (no result: S1P2 antag, S1P2 agonist)
COCCn1c(=NC(=O)/C=C/c2ccccc2Cl)sc2cc(NC(C)=O)ccc21	GALR2 ag 6.0 (no result: S1P2 antag, MRP resist rev, S1P2 agonist)
COc1cc(C2C3=C(Nc4ncnn42)c2ccccc2CC3)cc(OC)c1OC (stereo not drawn)	GALR2 antag 35, GALR2 ag 5.0
CCOC(=O)c1cc2c(=O)n3ccccc3nc2n(CCCOC)c1=NC(=O)c1cccnc1	S1P2 agonist 22
CCOC(=O)c1cc2c(=O)n3ccccc3nc2n(C(C)C)c1=NC(=O)c1ccncc1	S1P2 agonist 18
CC1=C(C(=O)Nc2ccccc2)C(c2ccccc2)N2C(=O)CSC2=N1 (stereo not drawn)	none
CC(C)c1ccc(-c2nc(N3CCCCCC3)nc3n[nH]c(N)c23)cc1	none
CC(CCN(C)C)OC(=O)c1ccc(C(C)c2ccccc2)o1 (stereo not drawn)	none
Cc1c(C(=O)N/N=C/c2ccc(N(C)C)cc2)[nH]c2ccc(Cl)cc12	GALR2 ag 6.4 (no result: S1P2 antag, MRP resist rev, S1P2 agonist)
CCOCCCNC(=O)c1ccc(CS(=O)(=O)Cc2cccc(C)c2)o1	none
Cc1ccc(/C=C/C(=O)Nc2sc3c(c2C#N)CCCC3)o1	GALR2 ag 5.7 (no result: S1P2 antag, MRP resist rev, S1P2 agonist)
CC(C)(C)C1CCc2c(sc(NC(=O)C3CC=CCC3C(=O)O)c2C#N)C1 (stereo not drawn)	none (no result: S1P2 antag, MRP resist rev, S1P2 agonist)
CCOC(=O)c1cc2c(=O)n3ccccc3nc2n(CCCOC)c1=NC(=O)C(C)(C)C	GALR2 ag 12, S1P2 agonist 33
Cc1ccc(N(C)S(=O)(=O)c2cccc(C(=O)Oc3ccc4c(C)cc(=O)oc4c3)c2)cc1	MRP1 act 4.8 (no result: S1P2 antag, MRP resist rev, S1P2 agonist)
c1ccc(-c2nc(N3CCCCC3)nc3ccccc23)cc1	none
O=C(Nc1ccc(F)cc1)C(Sc1nc2ccccc2[nH]1)c1ccccc1 (stereo not drawn)	none (no result: S1P2 antag, MRP resist rev, S1P2 agonist)
COCCCn1c(=N)c(C(=O)NCC2CCCO2)cc2c(=O)n3ccccc3nc21 (stereo not drawn)	GALR2 ag 19, S1P2 agonist 24 (no result: MRP resist rev)
CCCCOC(=O)Nc1ccc(S(=O)(=O)Nc2ccc([N+](=O)[O-])cc2)cc1	MRP1 act 4.7 (no result: S1P2 antag, MRP resist rev, S1P2 agonist)
COc1ccc(Nc2nnc(SCC(=O)Nc3cc(C)on3)s2)cc1	none (no result: MRP resist rev)
CCN(CC)c1cc2nc(C)n(Cc3ccccc3)c(=O)c2cc1NC(=O)C1CC1	MRP1 act 4.8
O=C(Nc1ccncc1)c1cc(F)cc(F)c1	none
Cc1ccc(C)c(C(=O)Cn2ncc(Cl)c(Cl)c2=O)c1	none
c1ccc2nc3c(nc2c1)c1ccccc1n3CCN1CCOCC1	none
CCOC(=O)C1CCN(Cc2c(O)ccc3ccccc23)CC1	none
Cc1sc2ncnc(NCC(C)(C)N3CCOCC3)c2c1C	S1P2 antag 64
